From PubChem BioAssay (EPA / NIEHS)
Results filed as inconclusive are left out. Calls of active or inactive are those of the source. The calls were made as follows, unless noted: active = hit-call score of the fitted dose curve at least 0.9, where 1 is the maximum; inconclusive = response in the unintended direction; inactive = score below 0.9.

What was measured:
[1] = target: Estrogen receptor (Homo sapiens) (UniProt P03372); assay: OT_ERa_GFPERaERE_0480: Odyssey Thera (OT) 8-hour HeLa Transcription Induction Assay for Estrogen Receptor (AID 2283381; active = hit-call score of the fitted dose curve at least 0.9, where 1 is the maximum; inactive = score below 0.9)
Estrogen receptor (Homo sapiens), sequence (P03372 whole entry, looked up): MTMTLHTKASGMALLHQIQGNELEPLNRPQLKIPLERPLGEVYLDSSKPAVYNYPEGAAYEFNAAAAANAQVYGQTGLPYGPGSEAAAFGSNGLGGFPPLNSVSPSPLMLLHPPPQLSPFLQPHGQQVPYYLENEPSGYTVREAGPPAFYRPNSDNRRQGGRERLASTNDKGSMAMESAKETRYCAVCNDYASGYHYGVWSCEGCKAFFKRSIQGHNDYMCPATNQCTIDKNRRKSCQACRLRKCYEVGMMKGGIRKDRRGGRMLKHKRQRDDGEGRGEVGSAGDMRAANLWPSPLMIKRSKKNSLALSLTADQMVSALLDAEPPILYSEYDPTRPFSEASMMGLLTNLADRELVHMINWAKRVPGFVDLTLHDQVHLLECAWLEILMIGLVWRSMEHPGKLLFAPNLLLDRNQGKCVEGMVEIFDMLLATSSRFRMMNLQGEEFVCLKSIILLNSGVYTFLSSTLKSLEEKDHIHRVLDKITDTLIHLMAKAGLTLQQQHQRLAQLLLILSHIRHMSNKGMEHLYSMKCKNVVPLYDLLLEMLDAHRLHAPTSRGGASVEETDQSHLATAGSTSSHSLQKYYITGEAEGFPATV
Method in brief: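 Fluorescent reporter signal, imaged by microscopy and scored with image-analysis algorithms, was taken 8 h after chemical dosing of HeLa cells; activity was fitted upward relative to DMSO.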

[2] = target: Estrogen receptor (Homo sapiens) (UniProt P03372); assay: OT_ERa_GFPERaERE_0120: Odyssey Thera (OT) 2-hour HeLa Transcription Induction Assay for Estrogen Receptor (AID 2283382)
Method in brief: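 HeLa, 384-well, 2 h chemical exposure; GFP reporter induction (ERE), fluorescence microscopy; high content image analysis; positive fitting direction vs DMSO.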

[3] = target: Peroxisome proliferator-activated receptor gamma (Homo sapiens) (UniProt P37231); assay: OT_PPARg_PPARgSRC1_1440: Odyssey Thera (OT) 24-hour Protein-Complementation Assay for Peroxisome Proliferator-activated Receptor Gamma/ SRC-1 Co-activator (AID 2283388)
Peroxisome proliferator-activated receptor gamma (Homo sapiens), sequence (P37231 whole entry, looked up, the tested form may be a part): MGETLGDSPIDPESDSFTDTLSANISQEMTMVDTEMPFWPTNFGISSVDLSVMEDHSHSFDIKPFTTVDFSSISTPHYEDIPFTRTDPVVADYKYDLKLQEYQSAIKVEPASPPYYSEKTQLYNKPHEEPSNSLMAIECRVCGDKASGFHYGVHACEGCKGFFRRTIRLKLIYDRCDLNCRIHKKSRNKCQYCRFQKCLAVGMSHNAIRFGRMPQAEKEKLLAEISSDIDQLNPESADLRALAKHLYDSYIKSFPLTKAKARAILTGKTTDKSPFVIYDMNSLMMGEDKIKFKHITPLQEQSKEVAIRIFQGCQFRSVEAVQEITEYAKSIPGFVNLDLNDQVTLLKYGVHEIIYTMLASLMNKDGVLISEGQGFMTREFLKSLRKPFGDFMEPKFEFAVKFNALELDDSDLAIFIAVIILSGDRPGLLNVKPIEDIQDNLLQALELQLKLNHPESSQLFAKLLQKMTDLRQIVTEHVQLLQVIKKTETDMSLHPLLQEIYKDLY
Method in brief: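 Readout is the 488 nm N/C fluorescence ratio from fixed, Draq5-stained HEK293T cells after 24 h compound exposure. Cells carried transiently transfected PPARg and SRC-1 fused to Venus fragments, transfected 48 h before treatment.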

[4] = TOX21_p53_BLA_p2_viability: Viability Assessment in the Tox21 HCT-116 p53 Agonism Beta-lactamase Assay, Phase 2 (AID 2283591);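 also: compound exposure lasted 16 h at 37 °C; actives lower the ATP signal meaning cytotoxicity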
Method in brief: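 HCT-116 p53-bla cells (4000/well) rested 5 h at 37C, then received compounds in DMSO (217-fold dilution) for 16 h at 37C, 5% CO2. After the CCF4 read, CellTiter-Glo was added; ATP luminescence was read after 30 min at room temperature.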

[5] = target: Retinoic acid receptor RXR-alpha (Homo sapiens) (UniProt P19793); assay: OT_NURR1_NURR1RXRa_0480: Odyssey Thera (OT) 8-hour HEK293T Protein Complementation Assay for Nurr1/retinoid X receptor (RXR) (AID 2283385)
Retinoic acid receptor RXR-alpha (Homo sapiens), sequence (P19793 whole entry, looked up, the tested form may be a part): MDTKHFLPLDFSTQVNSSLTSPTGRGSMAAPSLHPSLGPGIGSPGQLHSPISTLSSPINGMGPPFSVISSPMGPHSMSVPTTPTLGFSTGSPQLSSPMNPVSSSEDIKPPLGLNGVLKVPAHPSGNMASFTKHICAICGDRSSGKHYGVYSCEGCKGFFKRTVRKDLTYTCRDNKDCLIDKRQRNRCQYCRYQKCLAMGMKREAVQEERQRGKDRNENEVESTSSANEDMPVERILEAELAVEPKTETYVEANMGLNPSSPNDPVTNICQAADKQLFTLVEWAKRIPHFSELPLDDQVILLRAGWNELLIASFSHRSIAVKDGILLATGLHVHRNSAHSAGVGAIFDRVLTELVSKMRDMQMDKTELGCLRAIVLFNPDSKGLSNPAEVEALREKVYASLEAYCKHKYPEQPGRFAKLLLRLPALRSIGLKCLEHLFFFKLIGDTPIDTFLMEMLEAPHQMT
Method in brief: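 8 h compound exposure, HEK293T; Nurr1/RXRα fragment complementation; fluorescence intensity; positive fitting direction vs DMSO baseline.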

[6] = target: Retinoic acid receptor RXR-alpha (Homo sapiens) (UniProt P19793); assay: OT_NURR1_NURR1RXRa_1440: Odyssey Thera (OT) 24-hour HEK293T Protein Complementation Assay for Nurr1/retinoid X receptor (RXR) (AID 2283386)
Method in brief: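 Interaction of Nurr1 with RXRα brings fused reporter fragments together in human HEK293T cells, restoring a functional reporter. Fluorescence intensity is measured 24 h after chemical treatment, and values are analysed in the positive direction against DMSO.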

[7] = target: Peroxisome proliferator-activated receptor gamma (Homo sapiens) (UniProt P37231); assay: OT_PPARg_PPARgSRC1_0480: Odyssey Thera (OT) 8-hour Protein-Complementation Assay for Peroxisome Proliferator-activated Receptor Gamma / SRC-1 Co-activator (AID 2283387);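 also: nuclear to cytoplasmic split Venus YFP fluorescence ratio reporting PPARg SRC-1 interaction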
Method in brief: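 HEK293T transiently transfected with PPARg and SRC-1 fused to Venus YFP fragments, compounds 8 h at 37C. Fixed, Draq5-stained cells imaged; nuclear/cytoplasmic 488 nm fluorescence ratio over at least 350 cells per image; gain fitted versus DMSO.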

[8] = ATG_XTT_Cytotoxicity: Cytotoxicity Assessment in the Attagene TRANS-FACTORIAL HepG2 Assay (AID 2283584);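 as to AC50: cells exposed to compound for 24 h before reading; active means loss of viability signal versus DMSO baseline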
Method in brief: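 Viability endpoint from XTT after 24 h chemical exposure of reporter-transfected human HepG2 liver cells; signal loss fitted relative to DMSO negative control.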

[9] = target: Bile acid receptor (Homo sapiens) (UniProt Q96RI1); assay: OT_FXR_FXRSRC1_0480: Odyssey Thera (OT) 8-hour HEK293T Protein-Complementation Assay for Farnesoid X receptor/SRC-1 Co-activator (AID 2283383)
Bile acid receptor (Homo sapiens), sequence (Q96RI1 whole entry, looked up, the tested form may be a part): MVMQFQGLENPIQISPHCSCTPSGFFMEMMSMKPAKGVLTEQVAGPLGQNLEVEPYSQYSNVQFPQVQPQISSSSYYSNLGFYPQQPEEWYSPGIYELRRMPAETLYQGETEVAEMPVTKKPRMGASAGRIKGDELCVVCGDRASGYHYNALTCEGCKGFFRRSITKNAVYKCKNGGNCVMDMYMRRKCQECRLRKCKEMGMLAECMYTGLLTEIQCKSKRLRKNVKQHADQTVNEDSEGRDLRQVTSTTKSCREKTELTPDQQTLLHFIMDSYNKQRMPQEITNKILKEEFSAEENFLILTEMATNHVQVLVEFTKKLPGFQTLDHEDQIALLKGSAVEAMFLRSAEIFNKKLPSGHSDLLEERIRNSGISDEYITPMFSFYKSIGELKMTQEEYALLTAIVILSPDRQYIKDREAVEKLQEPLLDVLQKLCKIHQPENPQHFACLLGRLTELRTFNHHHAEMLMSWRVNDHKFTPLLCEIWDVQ
Method in brief: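 Human kidney HEK293T cells carried FXR/SRC-1 fragment-complementation constructs. Compounds were added and incubated 8 h. Reporter reassembly upon receptor–co-activator interaction was then quantified by fluorescence, with curves fitted in the positive direction relative to DMSO.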

[10] = CEETOX_H295R_11DCORT: CeeTox H295R High-throughput Steroidogenesis Assay for 11-Deoxycortisol (11DCORT) (AID 2283432; active = hit-call score of the fitted dose curve at least 0.9, where 1 is the maximum; inactive = score below 0.9;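 as to AC50: 11-deoxycortisol secreted into the medium measured by LC-MS/MS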); conditions: actives raise or lower the signal
Method in brief: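 H295R cells prestimulated 48 h with 10 uM forskolin, then exposed 48 h to chemical in 0.1% DMSO. 11-Deoxycortisol in medium quantified by HPLC-MS/MS after MTBE extraction; bidirectional fit versus DMSO. MTT viability read in same wells.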

[11] = CEETOX_H295R_OHPREG: CeeTox H295R High-throughput Steroidogenesis Assay for OH-Pregnenolone (OHPREG) (AID 2283434; active = hit-call score of the fitted dose curve at least 0.9, where 1 is the maximum; inactive = score below 0.9); conditions: actives raise or lower the signal
Method in brief: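 Human adrenal H295R cells were prestimulated 48 h with 10 uM forskolin, then exposed 48 h to chemical in 0.1% DMSO. Medium 17alpha-hydroxypregnenolone was quantified by HPLC-MS/MS after MTBE extraction; bidirectional fitting versus DMSO baseline.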

[12] = CEETOX_H295R_OHPROG: CeeTox H295R High-throughput Steroidogenesis Assay for OH-Progesterone (OHPROG) (AID 2283435; active = hit-call score of the fitted dose curve at least 0.9, where 1 is the maximum; inactive = score below 0.9;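 as to AC50: 17alpha-hydroxyprogesterone secreted into medium measured by HPLC-MS/MS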); conditions: actives raise or lower the signal
Method in brief: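 H295R, 10 uM forskolin prestim 48 h; cmpd in 0.1% DMSO 48 h; medium MTBE-extracted, HPLC-MS/MS for OH-progesterone; 7-pt std curve; bidirectional fit vs DMSO; MTT viability, chemicals diluted until viability >/=70%.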

[13] = CEETOX_H295R_ANDR: CeeTox H295R High-throughput Steroidogenesis Assay for Androstenedione (ANDR) (AID 2283436; active = hit-call score of the fitted dose curve at least 0.9, where 1 is the maximum; inactive = score below 0.9); conditions: actives raise or lower the signal
Method in brief: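 H295R human adrenal cells (passages ≤10) were exposed to test chemicals for 48 h; androstenedione in medium was MTBE-extracted and quantified by HPLC-MS/MS against a 7-point standard curve. Bidirectional fitting used DMSO as baseline.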

[14] = CEETOX_H295R_CORTIC: CeeTox H295R High-throughput Steroidogenesis Assay for Corticosterone (CORTIC) (AID 2283437; active = hit-call score of the fitted dose curve at least 0.9, where 1 is the maximum; inactive = score below 0.9;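 also: corticosterone secreted into medium quantified by mass spectrometry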); conditions: actives raise or lower the signal
Method in brief: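 H295R cells were prestimulated 48 h with 10 uM forskolin, then exposed 48 h to test chemical in 0.1% DMSO. Medium corticosterone was MTBE-extracted and quantified by HPLC-MS/MS; bidirectional fit versus DMSO baseline.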

[15] = CEETOX_H295R_CORTISOL: CeeTox H295R High-throughput Steroidogenesis Assay for Cortisol (AID 2283438; active = hit-call score of the fitted dose curve at least 0.9, where 1 is the maximum; inactive = score below 0.9); conditions: actives raise or lower the signal
Method in brief: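 Forskolin 10 uM 48 h prestim → test cmpd in DMSO (0.1% final) 48 h → medium MTBE-extracted → LC-MS/MS cortisol vs 7-pt std curve. Gain/loss of signal fitted vs DMSO. MTT viability in same wells.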

[16] = CEETOX_H295R_DOC: CeeTox H295R High-throughput Steroidogenesis Assay for DOC (AID 2283439; active = hit-call score of the fitted dose curve at least 0.9, where 1 is the maximum; inactive = score below 0.9); conditions: actives raise or lower the signal
Method in brief: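 Readout: 11-deoxycorticosterone in culture medium by reverse-phase C18 HPLC with ESI+ tandem MS after MTBE extraction. Cells: H295R, forskolin-primed (10 uM, 48 h), chemical-treated 48 h; DMSO 0.1% final. Activity fitted bidirectionally versus DMSO.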

[17] = CEETOX_H295R_PROG: CeeTox H295R High-throughput Steroidogenesis Assay for Progesterone (PROG) (AID 2283442; active = hit-call score of the fitted dose curve at least 0.9, where 1 is the maximum; inactive = score below 0.9;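 as to AC50: human H295R adrenal cells primed with 10 µM forskolin before dosing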); conditions: actives raise or lower the signal
Method in brief: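 Progesterone secreted by human H295R cells was measured by LC-MS/MS following 48 h chemical exposure at 0.1% DMSO, preceded by 48 h forskolin (10 uM) stimulation. Same-well MTT viability; cytotoxic concentrations diluted 10- or 100-fold and retested.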

[18] = CEETOX_H295R_TESTO: CeeTox H295R High-throughput Steroidogenesis Assay for Testosterone (TESTO) (AID 2283457; active = hit-call score of the fitted dose curve at least 0.9, where 1 is the maximum; inactive = score below 0.9); conditions: actives raise or lower the signal
Method in brief: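 Testosterone secreted into the medium over 48 h by H295R cells (maximum passage 10) was quantified by LC-MS/MS after MTBE extraction. Fitted in both directions against DMSO, with concentrations diluted until MTT viability was ≥70%.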

[19] = CEETOX_H295R_ESTRADIOL: CeeTox H295R High-throughput Steroidogenesis Assay for Estradiol (AID 2283440; active = hit-call score of the fitted dose curve at least 0.9, where 1 is the maximum; inactive = score below 0.9;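 also: estradiol secreted into medium quantified by LC-MS/MS after dansyl derivatisation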); conditions: actives raise or lower the signal
Method in brief: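 Estradiol in spent medium measured by LC-MS/MS after dansyl chloride derivatisation. Forskolin-primed (10 uM, 48 h) human adrenal H295R cells received test chemical 48 h at 0.1% DMSO; concentrations lowered until MTT viability >/=70%.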

[20] = CEETOX_H295R_ESTRONE: CeeTox H295R High-throughput Steroidogenesis Assay for Estrone (AID 2283441; active = hit-call score of the fitted dose curve at least 0.9, where 1 is the maximum; inactive = score below 0.9;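 also: estrone secreted into medium measured by LC-MS/MS after dansyl derivatization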); conditions: actives raise or lower the signal
Method in brief: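 H295R cells prestimulated 48 h with 10 uM forskolin, then exposed 48 h to chemicals in 0.1% DMSO final; estrone in medium extracted with MTBE, dansyl-derivatized, quantified by HPLC-MS/MS; bidirectional fitting versus DMSO, viability by MTT.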

Measured: AC50

C1CN(SSN2CCOCC2)CCO1
inactive: [1] | [2] | [3] | [4]

Cn1c([N+](=O)[O-])cnc1COC(N)=O
inactive: [1] | [2] | [5] | [6] | [7] | [3] | [8] | [4]

O=C1CCCC1
active: [1] 48.4 µM
inactive: [2] | [6] | [7] | [3] | [8] | [4]

O=C(OCC1CCC2OC2C1)C1CCC2OC2C1 (stereo not given)
inactive: [1] | [2] | [5] | [6] | [7] | [3] | [8] | [4]

CC/C=C\C/C=C\C/C=C\CCCCCCCC(=O)O
inactive: [1] | [9] | [5] | [7] | [3]

CO[Si](OC)(OC)c1ccccc1
inactive: [1] | [2] | [5] | [6] | [7] | [3]

CC(C)c1ccc2c(C(C)C)cc(C(C)C)c(S(=O)(=O)O)c2c1
inactive: [1] | [2] | [9] | [5] | [7] | [3] | [8] | [4]

CC(C)c1ccc2cc(C(C)C)ccc2c1
active: [6] 97.6 µM
inactive: [1] | [2] | [5] | [7] | [3] | [8]

CCCCC/C=C\CCC=O
not listed: [4] | [9] | [19] | [20]
inactive: all other assays above

C1=Cc2ccccc2C1
inactive: [1] | [2] | [6] | [7] | [3] | [8]

CCN(CCC#N)c1ccc(N=Nc2c(Cl)cc([N+](=O)[O-])cc2Cl)cc1
inactive: [1] | [2] | [7] | [3] | [8]
active: [9] 29 µM | [5] 67.7 µM | [6] 50 µM

O=C(C=Cc1ccccc1)OCc1ccccc1
active: [11] 50 µM | [12] 50 µM | [14] 36.2 µM | [17] 14.6 µM
not listed: [6] | [9] | [13] | [18]
inactive: all other assays above

CCOC(=O)CC
inactive: [1] | [9] | [6] | [7] | [3] | [8] | [4]

CCCCCCCCO[C@@H]1O[C@H](CO)[C@@H](O)[C@H](O)[C@H]1O
inactive: [1] | [9] | [7] | [3] | [8]

CCCCC(CC)CCC(CC(C)C)OS(=O)(=O)O (stereo not given)
inactive: [1] | [2] | [5] | [6] | [7] | [3] | [8] | [4]

CC(=O)[C@H]1[C@H](C#N)C[C@H]2[C@@H]3CC=C4C[C@@H](O)CC[C@]4(C)[C@H]3CC[C@@]21C
inactive: [1] | [9] | [6] | [7] | [3] | [8] | [4]

CCCCOCCOC(=O)COc1nc(Cl)c(Cl)cc1Cl
inactive: [1] | [9] | [6] | [7] | [3] | [8]

CCCCCCCC/C=C\CCCCCCCC(=O)O
inactive: [1] | [2] | [9] | [7] | [3] | [8] | [4]

C=C[Si](C)(C)O[Si](C)(C)C=C
inactive: [1] | [2] | [5] | [6] | [7] | [3] | [8] | [4]

CN(C)c1ccc(N=Nc2ccccc2C(=O)O)cc1
active: [4] 75.8 µM
inactive: [1] | [2] | [5] | [6] | [7] | [3] | [8]

Cc1ccc(C(C)c2ccc(C)c(C)c2)cc1C
active: [5] 83.5 µM | [6] 76.4 µM | [11] 42.5 µM | [12] 31.9 µM | [17] 40.9 µM
not listed: [4] | [7] | [9] | [13] | [18]
inactive: all other assays above

O=C1C(N(CO)C(=O)NCO)N(CO)C(=O)N1CO (stereo not given)
inactive: [1] | [2] | [7] | [3] | [8] | [4]

C=CC(=O)NC(C)(C)CS(=O)(=O)O
inactive: [1] | [2] | [7] | [3] | [8] | [4]

Oc1ccc(Cl)cc1Cc1cc(Cl)ccc1O
active: [5] 11.7 µM | [6] 11.2 µM | [10] 6.93 µM | [8] 27 µM
not listed: [2] | [4] | [9]
inactive: all other assays above

Cc1cc(C)c(C)cc1C
inactive: [1] | [9] | [5] | [6] | [7] | [3]
